Laboratory results published in ChEMBL document CHEMBL4513160, “CO-ADD screening of MMV (CH) - Small Polar Library”.
The whole screen tested about 18,000 compounds, of which fewer than 10 showed an effect of 50% or more. Only a sample is shown.

Each compound was assayed on Pseudomonas aeruginosa (assay: Antibacterial activity against Pseudomonas aeruginosa PAO397 [PAO1 d(mexAB-oprM) d(mexCD-oprJ) d(mexEF-oprN) d(mexJKL) d(mexXY) d(opmH)] (CO-ADD:GN_211); MIC in CAMBH media using NBS plates, by OD(600)). Conditions: Concentration 300 ug.mL-1, ASSAY_TEST Inhibition of Bacterial Growth, detection method Absorption (OD600), MEDIA CAMHB, plate type 384well, CORNING #3640, time 18 hr.
Type: functional
`O=C1CCC(=O)N1CCSc1ccc2ccccc2n1` showed an Inhibition of -6.71%.
`CC(C)CC(=O)NCc1ccnc(N2CCCC2)c1` showed an Inhibition of -20.17%.
For `COC(=O)CN1CCCC1=O`, the Inhibition was 5.23%.
For `CS(=O)(=O)N1CCCC(C(=O)Nc2cccnc2O)C1` (centres undefined), the Inhibition was 14.72%.
`CCc1nnc(NC2CCOC3(CCOCC3)C2)o1` (centres undefined) gave an Inhibition of 8.44%.
`CN(Cc1ccccc1)C(=O)NC1CCCCNC1=O` (centres undefined) showed an Inhibition of -2.06%.
In the case of `CCNC(=O)COC(=O)c1cc(O)nc2ccccc12`, the Inhibition is reported as -1.47%.
For `CCN(C)CCNC(=O)c1cc(C2CC2)[nH]n1`, the Inhibition was -3.76%.
For `Cn1ccnc1SCCNCC1(O)CNCCOC1` (centres undefined), the Inhibition was 1.72%.
In the case of `Cc1ccccc1CN1CCCN(CCC(N)=O)CC1`, the Inhibition is reported as -4.93%.
`COCCNS(=O)(=O)C1CCCCC1` was tested, and the Inhibition was -6.37%.
With `Cc1sc(S(N)(=O)=O)cc1N` the Inhibition was 7.68%.
For `CN1CCCC(CCN)C1` (centres undefined), the Inhibition was 8.27%.
In the case of `CC1CN(c2cc(CN)ccn2)CCO1` (centres undefined), the Inhibition is reported as 10.77%.
`NC(=O)C1CCN(C(=O)C2CCCO2)CC1` (centres undefined) showed an Inhibition of -13.49%.
Compound `CN(C)C1(CNC(=O)c2cn[nH]c2)CCOCC1` has an Inhibition of -13.75%.
In the case of `Cc1ccnc(NCCS(=O)(=O)NCC2CCC2)c1`, the Inhibition is reported as -18.59%.
`OCCCNc1cccc(Cl)c1-n1cccn1` gave an Inhibition of -33.42%.
In the case of `CC(CN)N(C)C(=O)c1ccccc1Br` (centres undefined), the Inhibition is reported as 12.75%.
In the case of `OCc1cc(CNc2ncccn2)ccc1F`, the Inhibition is reported as 6.43%.
Work on `COC(=O)CNC(=O)CSc1nc(C)cc(C)c1C#N` yielded an Inhibition of -8.27%.
With `CCc1ccc(CN2Cc3cnn(CCO)c3C2)nc1` the Inhibition was 18.58%.
`CC(C)(C)c1noc(CN2CCSCC2)n1` was tested, and the Inhibition was -15.23%.
`CC(O)CCS(C)(=O)=O` (centres undefined) gave an Inhibition of 4.88%.
Compound `CSc1ncccc1C(=O)N1CCCC(C)(C#N)C1` (centres undefined) has an Inhibition of -17.22%.
`CCc1nnc(NCCS(=O)(=O)N(C)C)o1` was tested, and the Inhibition was -4.82%.
In the case of `CC(C)C(=O)Nc1ccc(N2CCOCC2)nc1`, the Inhibition is reported as 4.38%.
For `c1cnc2cc(-c3nc(C4CCOC4)no3)nn2c1` (centres undefined), the Inhibition was 18.33%.
Compound `CN(C)C(CNC1=NCCN1)c1ccsc1` (centres undefined) has an Inhibition of -1.92%.
Work on `CN1CC[C@H]2CN(C(=O)CCCc3cn[nH]c3)C[C@H]21` yielded an Inhibition of -2.24%.
With `Cc1ccccc1OCCN1CCC(C(N)=O)CC1` the Inhibition was 0.98%.
Work on `COC(=O)CCCC(=O)N1CCC2(CCCC2)C1` yielded an Inhibition of 14.7%.
With `COc1nc(C)ccc1C#N` the Inhibition was 11.86%.
With `CC(C)N(CCOc1ccccc1C#N)CC(N)=O` the Inhibition was -27.27%.
